HCV inhibitor: blocks hepatitis C virus; Huh7.5.1 HCVcc-Cre infection, luciferase reporter, 44 h; Potency, µM (titrated, usually from 41.8 µM), for the others: at the highest dose activity change, negative = inhibition, hits mostly inhibitors; 340,000 compounds, 3.4% hits; AID 651820; active = well fitted inhibition curve with a large enough effect; inconclusive = small, poorly fitted or top-dose-only effect, or another doubt; inactive = no such curve, though single readings can be large or run the other way; also: potency is read from the fitted curve at half-maximal effect
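Infectious HCVcc-Cre (~0.5 moi) was added to cells just after compound, with cells seeded 4 h earlier at 1,000 per well. Luciferase activity after 44 h culture reported infection; substrate was incubated 15 min at room temperature before reading.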
Vaccinia Venus: vaccinia inhibition (Venus reporter); Potency, µM (titrated, usually from 36.5 µM), without a hit: at the highest dose activity change, negative = inhibition, usual class: inhibitors; 330,000 compounds, 0.46% hits; Vaccinia virus Venus reporter expression, fluorescence; calls by dose curve; tested in A549 cells; also: potency is read from the fitted curve at half-maximal effect; nearly all actives have a fitted effect of over 30% in size
VACV mCherry inh: inhibitors of vaccinia virus infection (mCherry reporter signal). Vaccinia virus mCherry reporter infection, fluorescence. Potency, µM (doses to about 36.5 µM), for the others: at the top dose activity change, negative = inhibition, hits mostly inhibitors. 310,000 compounds, 0.63% hits; calls by dose curve; tested in A549 cells; also: potency is read from the fitted curve at half-maximal effect; nearly all actives have a fitted effect of over 35% in size
LASV entry inh: inhibitors of Lassa virus binding or cell entry | Lassa virus pseudotype entry inhibition, cell reporter | Potency, µM (highest dose often 37.9 µM), without a hit: at the top dose activity change, negative = inhibition, most hits filed as inhibitors | AID 540256 | 300,000 compounds, 1.2% hits; calls by dose curve; tested in HEK293 cells; also: potency is read from the fitted curve at half-maximal effect; nearly all actives have a fitted effect of over 50% in size
HCMV inh: inhibitors of human cytomegalovirus. HFF cells, HCMV-luciferase reporter, 72 h; hits give low values. activity change, negative = inhibition, % at 57.5 µM. 410,000 compounds, 4.5% hits. AID 1259415; in the data active = activity change below about -60%; inconclusive = no clear call, values can overlap the other calls; inactive = above about -39%
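Two compound doses tested in HFFs infected with HCMV-luciferase, MOI 1 PFU/cell, 72 h at 37C. Lysate luminescence read with OneGlo; data normalized against buffer-only and 10uM Salinomycin inhibitor controls.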
MARV entry inh: blocks Marburg virus binding to or entry into cells; Potency, µM (top dose mostly 37.8 µM), without a hit: at the top dose activity change, negative = inhibition, most hits filed as inhibitors; Marburg virus pseudotyped entry inhibition, cell reporter; 300,000 compounds, 1.8% hits; AID 540276; calls by dose curve; tested in HEK293 cells; also: potency is read from the fitted curve at half-maximal effect
* marks the source's active call; other numbers are inactive results; i = inactive; ? = inconclusive; · = no result shown; [ ] = dose if it differs, or a comment. This is a sample that favours compounds with a hit; in the whole collection about 7.8% have one here. % is scaled to controls: 0 for no effect and ±100 for the full control effect.

SMILES	HCV inhibitor	Vaccinia Venus	VACV mCherry inh	LASV entry inh	HCMV inh	MARV entry inh
O=C(/C=C/c1ccc(O)c(O)c1)OC(Cc1ccc(O)c(O)c1)C(=O)O (centres undefined)	10µM*	-5%	1%	·	-29	·
Cc1cccc(NC(=O)c2ccc([N+](=O)[O-])s2)n1	16%	·	·	·	-78*	·
CC(=O)N1c2c(cc(Br)cc2S(=O)(=O)N2CCN(c3cc(C)ccc3C)CC2)CC1C (centres undefined)	·	0%	-3%	?	-33	-14%[46.1 µM]
O=C(CSc1nnc(-c2cccs2)o1)c1cccs1	-15%	?	?	14%	28	17%
CCN(CC)c1ccc(/C=N/NC(=S)NCc2ccccc2)cc1	-11%	-22%	-8%	?	-5	?
COc1cc(NC(=S)NC(=O)c2cc(C)cc(C)c2)ccc1NC(=O)c1cccs1	?	-17%	-15%	-16%	-29	?
Cc1ccc(NC(=S)NC2CCN(Cc3ccccc3)CC2)cc1C	11µM*	?	-21%	·	?	·
CNC(=O)c1ccc(NC(=O)c2cc(S(=O)(=O)N(C)C)ccc2N2CCCC2)cc1	4%	·	·	·	-100*	·
COc1ccccc1CNC(=O)CCc1c(C)c2cc3c(C)c(C)oc3cc2oc1=O	·	-23%	i	6%[46.1 µM]	?	?
COc1ccc(NC(=O)c2cccc(N3CCCS3(=O)=O)c2)cc1OC	·	3%	0%	?	36	·
Cc1ccccc1Nc1nc(N)nc(COC(=O)CC2CC3CCC2C3)n1 (centres undefined)	4%	-8%	i	?	-26	14µM*
COc1ccc(C2=Nn3c(nnc3-c3ccccc3Cl)SC2)cc1OC1CCCC1	·	·	·	·	-94*	·
CC(C)C[C@H](NC(=O)c1nc[nH]c1C(=O)NCCCCCNC(=O)OC(C)(C)C)C(=O)OC(C)(C)C	-19%	?	i	·	45	·
CCOC(=O)C(=O)C1=C(N2CCOCC2)/C(=C\c2cccc([N+](=O)[O-])c2)CC1	25%	-14%	i	16%	-72*	21%
COc1cccc(OCCn2c(-c3ccc(Cl)cc3)nc3ccccc3c2=O)c1	·	5%	-6%	6%[46.1 µM]	21	-8%[46.1 µM]
CC(=O)Oc1ccc(OC(C)=O)c(SCCCCCN2CCOCC2)c1	11µM*	·	·	?	?	16µM*
CN(C)c1ccc(Cn2ccc3ccccc32)cc1	·	6%	37%	·	·	·
O=[N+]([O-])c1ccccc1-c1onc(-c2ccccc2Br)c1Br	·	·	·	·	11	·
Cc1cc(Cl)ccc1OCC(=O)N1CCOc2ccc(CN3C[C@@H](C)O[C@@H](C)C3)cc2C1	·	-1%	-13%	·	·	·
CCOCCOC(=O)c1[nH]c2c(c1C)C(=O)CC(c1cc(OC)c(OC)c(OC)c1)C2 (centres undefined)	5µM*	-15%	1%	-17%	-62*	?
Cc1c(C(c2ccc(O)cc2)c2c(C)n(C)n(-c3ccccc3)c2=O)c(=O)n(-c2ccccc2)n1C	-6%	-5%	-3%	3%	-14	26%[46.1 µM]
O=C(C1CCC(Cn2c(=S)[nH]c3ccccc3c2=O)CC1)N1CCN(c2ccccn2)CC1 (centres undefined)	13µM*	-9%	-11%	?	-91*	-7%[46.1 µM]
Cc1ccc(-c2nc(CSCC(=O)NCCCN3CCOCC3)c(C)o2)cc1	16%	·	·	?	16	-3%
O=C(NCc1cc(C(F)(F)F)ccc1Cl)c1cccc2c1C(=O)c1ccc(N3CCCCC3)cc1S2(=O)=O	23%	2%	-7%	·	-4	·
CCn1nc(C)c(CNC(=O)c2cc(COc3ccc(C)nc3)on2)c1C	11µM*	-10%	i	?	-24	?
SMILES	HCV inhibitor	Vaccinia Venus	VACV mCherry inh	LASV entry inh	HCMV inh	MARV entry inh
COc1ccc(NS(=O)(=O)c2ccc(-c3cnc(C4CC4)o3)cc2)cc1OC	?	·	·	·	-74*	·
COc1cc(NS(=O)(=O)c2ccc(NC(=S)NC(=O)c3cccs3)cc2)nc(OC)n1	13%	-12%	i	13%	6	6%
Brc1ccc(CNCCCSc2nnnn2-c2ccccc2)cc1	·	-6%	-5%	23%[46.1 µM]	67	6%[46.1 µM]
CC(C)Cn1c(N)c(S(=O)(=O)c2cccs2)c2nc3ccccc3nc21	?	?	·	?	·	-27%
Cc1cc(C)c(C(=O)NCc2nc(-c3cccc(NC(=O)C4CCCN(C)C4)c3)oc2C)[nH]1 (centres undefined)	·	-8%	-15%	·	·	·
CC(=O)Nc1ccc2nc3c(=O)n(C)c(=O)n(C)c3nc2c1C	·	14%	2%	10%[46.1 µM]	1	21%[46.1 µM]
COCCNc1nc(C)cc(-c2cc(-c3ccc(Cl)cc3)on2)n1	-12%	-18%	i	·	-7	·
CCCC(=O)N(c1ccc2oc(C)c(C(C)=O)c2c1)S(=O)(=O)c1ccc(CC)cc1	·	?	?	?	-93*	·
CCOC(=O)CSc1nc2ccccc2c(=O)n1CCc1ccc(OC)c(OC)c1	·	3%	2%	?	11	·
CCC1CCCCN1CCCNC(=O)c1ccc2c(c1)N(Cc1cccc(C)c1)C(=O)c1ccccc1S2(=O)=O (centres undefined)	·	?	-8%	?	-64*	?
CCOC(=O)c1ccc(N2C(=O)c3[nH]nc(-c4ccccc4)c3C2c2cccs2)cc1 (centres undefined)	·	-15%[7.34 µM]	-18%[7.34 µM]	?	-98*	?
OC[C@H]1O[C@@H](n2cnc3c(NCc4ccco4)ncnc32)[C@H](O)[C@@H]1O	18µM*	?	10µM*	·	-39	·
COc1ccccc1C(CNC(=O)CNC(=O)c1cccc(Cl)c1)N1CCCC1 (centres undefined)	6%	-12%	-10%	3%	4	7.1µM*
O=C(c1cc(-c2ccc3c(c2)OCO3)on1)N1CCCCC1	?	10%	10%	2.8µM*	40	?
C=CCCCCCCCCCCCc1ccco1	·	23%	i	·	·	·
COc1ccccc1N1CCN(C(=O)c2cc(S(=O)(=O)N3CCC(C)CC3)cn2C)CC1	·	-21%	?	12%[46.1 µM]	-5	·
COc1ccc(C(=O)Nc2ccccc2N2CCOCC2)cc1Br	-26%	-6%	-8%	-11%	8	-18%
CCOc1ccccc1NC(=O)C(C)Sc1nc2c(c(=O)[nH]1)CCCC2 (centres undefined)	·	4%	-12%	12%[46.1 µM]	14	8%[46.1 µM]
C=CCn1c2ccccc2c(=O)c2cc(C#CC3(O)CCCCC3)ccc21	10µM*	?	-17%	·	20	·
COc1ccc(CCNc2ncnc3c2oc2ccccc23)cc1OC	3.2µM*	?	-21%	?	-92*	?
COc1ccc(/C(N)=N/OC(=O)C2CCC(=O)N2S(=O)(=O)c2ccc(C)cc2)cc1OC (centres undefined)	-17%	-18%	i	-2%	-87*	8%
CCOc1ccc(-c2nnn(CC(=O)N3CCCC(C)C3)n2)cc1 (centres undefined)	-20%	·	·	·	-70*	·
Cc1cccc(Nc2nc(N)nc(CCl)n2)c1C	-75%	?	?	?	-96*	?

Assay outcomes deposited in PubChem by National Center for Advancing Translational Sciences (NCATS).
